# Reference: the supplement of paper PMC12669032
# Unmarked numbers belong to inactive results.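 Rule for the calls: active = AUC reduced over 20% with Padj below 0.05 in at least 2 of 3 replicates; inactive = otherwise.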
# What was measured:
# Assay in all cases: growth AUC relative to DMSO control (median of replicates) (fraction); higher = more growth (less inhibition), active = hit call of the paper
# Conditions in all cases: 20 µM; 24 h
# [1] = system: Akkermansia muciniphila
# How it was run: (§1)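 Hourly OD600 readings over 24 h tracked anaerobic gut bacterial monocultures grown at 37 °C in mGAM from OD600 0.05 with 20 µM compound (1% DMSO). After the minimum OD was set to 0, area under the growth curve was normalised to the plate median of solvent-only wells, or to row and column medians on the industrial chemical plate. Values are medians of three biological replicates grown on separate days.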
# [2] = system: Bacteroides caccae
# How it was run: as §1
# [3] = system: Bacteroides clarus
# How it was run: as §1
# [4] = system: Bacteroides dorei
# How it was run: as §1
# [5] = system: Bacteroides stercoris
# How it was run: as §1
# [6] = system: Bacteroides thetaiotaomicron
# How it was run: as §1
# [7] = system: Bacteroides uniformis
# How it was run: as §1
# [8] = system: Bifidobacterium longum subsp. longum
# How it was run: as §1
# [9] = system: Clostridium difficile
# How it was run: as §1
# [10] = system: Collinsella aerofaciens
# How it was run: as §1
# [11] = system: Coprococcus comes
# How it was run: as §1
# [12] = system: Escherichia coli ED1a
# How it was run: as §1
# [13] = system: Escherichia coli IAI1
# How it was run: as §1
# [14] = system: Eubacterium rectale
# How it was run: as §1
# [15] = system: Fusobacterium nucleatum subsp. animalis
# How it was run: as §1
# [16] = system: Lactobacillus gasseri
# How it was run: as §1
# [17] = system: Lactobacillus paracasei
# How it was run: as §1
# [18] = system: Odoribacter splanchnicus
# How it was run: as §1
# [19] = system: Parabacteroides distasonis
# How it was run: as §1
# [20] = system: Parabacteroides merdae
# How it was run: as §1
Compound,growth AUC [1],growth AUC [2],growth AUC [3],growth AUC [4],growth AUC [5],growth AUC [6],growth AUC [7],growth AUC [8],growth AUC [9],growth AUC [10],growth AUC [11],growth AUC [12],growth AUC [13],growth AUC [14],growth AUC [15],growth AUC [16],growth AUC [17],growth AUC [18],growth AUC [19],growth AUC [20]
CCOP(=O)(SC(C)CC)SC(C)CC (stereo not given),0.94,1.01,0.962,1.02,0.949,0.993,0.981,0.97,0.982,0.933,1.01,1.01,0.987,1.1,0.983,1.04,0.989,0.933,0.95,0.975
CCOC(=O)c1cn2nc(OP(=S)(OCC)OCC)cc2nc1C,1.14,0.973,0.945,0.904,0.876,0.991,0.834,1.05,0.988,0.967,0.952,0.981,0.97,1.13,0.938,0.908,0.911,0.692 (active),0.662 (active),0.909
CCCOc1nn(C(=O)[N-]S(=O)(=O)c2ccccc2C(=O)OC)c(=O)n1C.[Na+],0.978,1.02,0.979,1.02,1.13,0.992,0.972,1.01,0.994,1.02,0.988,0.994,1.02,1.08,1.12,0.968,0.977,1.1,1.02,0.999
O=P(OC(CCl)CCl)(OC(CCl)CCl)OC(CCl)CCl,1.09,0.845,0.999,0.87,1.3,0.947,0.868,1.05,0.9,0.948,0.89,1.01,1,1.07,1.11,0.905,1.03,0.613,0.5 (active),0.911
[Cl][Sn]([c]1ccccc1)([c]1ccccc1)[c]1ccccc1,0.915,0.0272 (active),0.272 (active),0.0162 (active),0.0164 (active),0.00729 (active),0.0126 (active),0.303 (active),0.849,0.152 (active),0.0492 (active),0.981,0.964,0.0221 (active),0.897,0.383,0.83,0.0358 (active),0.048 (active),0.0101 (active)
NCP(=O)(O)O,1.04,1.02,1.03,1.03,1.17,0.982,1.02,1.04,1.06,1.05,1.02,1.02,1.04,1.01,0.965,1.09,1.02,1.02,1.04,1.02
Cc1ccc(N(SC(F)(Cl)Cl)S(=O)(=O)N(C)C)cc1,0.918,1,1,1.04,1.02,1.02,1.03,1.03,0.991,0.989,1.02,0.974,0.982,1.03,1,1.07,1,1.02,1.06,1.04
COc1cccc(C(=O)NN(C(=O)c2cc(C)cc(C)c2)C(C)(C)C)c1C,1.14,0.966,0.996,0.933,0.951,0.986,0.958,0.975,0.969,0.92,1.01,0.974,0.97,1.07,0.884,0.818,0.947,0.966,0.86,0.908
C[C@@H](Oc1ccc(Oc2nc3ccc(Cl)cc3o2)cc1)C(=O)O,1.03,1,1.01,0.924,1.09,1.01,0.929,1.16,0.905,0.961,1.04,1.01,1.02,1.07,1.01,0.968,0.983,1.09,1.03,1.03
CC(C)(C)C(O)/C(=C/c1ccc(Cl)cc1Cl)n1cncn1 (mixture of isomers),1,0.869,0.947,0.854,1.32,0.88,0.874,1.02,0.964,1.03,0.959,0.983,0.979,0.992,1,0.836,0.997,0.86,0.938,0.907
CNC(=O)ON=C(CSC)C(C)(C)C,0.989,1.01,0.992,0.929,1,0.986,1.04,0.999,1,0.983,0.968,1.01,1,0.981,1.01,1.03,0.985,0.983,1.02,1.02
CCOP(=S)(OCC)SCS(=O)CC (stereo not given),1.03,0.99,0.994,1.01,1.05,1.02,0.994,1.03,0.972,1.01,1.03,0.996,1.01,0.995,1.04,0.95,0.95,1.06,1.09,0.998
COP(=O)(OC)OC=C(Cl)Cl,1.04,1.05,1.01,0.984,1.17,1.03,1.03,1.04,1.05,1.01,1.03,1.01,1.02,1.04,1.09,0.912,1.04,1.01,1.05,1.01
CC(C)C1(C)N=C(c2nc3ccccc3cc2C(=O)O)NC1=O (stereo not given),0.971,1.01,1.02,0.957,1.03,0.992,1.01,0.967,0.958,0.962,1.01,0.985,0.983,0.965,1.02,1.03,0.891,0.908,0.986,0.997
CC(C)N(C(=O)COc1nnc(C(F)(F)F)s1)c1ccc(F)cc1,0.411 (active),1.05,1.02,0.996,0.973,0.952,0.907,1.03,0.955,1.01,0.988,1.03,1.01,1.1,1.05,1.04,1.02,1,0.937,0.986
CCOP(=S)(OCC)SCSC(C)(C)C,1.04,0.964,1.01,0.963,0.988,0.998,1.02,1.13,0.888,0.96,0.996,1,1.01,1.22,0.902,0.909,1.03,1.06,0.955,1
